# The full ranking holds about 8,300 sequences; the median of “log2 fold change of degron read counts, EGFP-low vs EGFP+ sorted cells (limma voom), compound-induced degradation” is about -1.1, and the highest 2% start at about 3.2. This is one part of a sample in which the highest values are shown more often than they occur.
# T1: CRBN, Q96SW2
# T1 chain: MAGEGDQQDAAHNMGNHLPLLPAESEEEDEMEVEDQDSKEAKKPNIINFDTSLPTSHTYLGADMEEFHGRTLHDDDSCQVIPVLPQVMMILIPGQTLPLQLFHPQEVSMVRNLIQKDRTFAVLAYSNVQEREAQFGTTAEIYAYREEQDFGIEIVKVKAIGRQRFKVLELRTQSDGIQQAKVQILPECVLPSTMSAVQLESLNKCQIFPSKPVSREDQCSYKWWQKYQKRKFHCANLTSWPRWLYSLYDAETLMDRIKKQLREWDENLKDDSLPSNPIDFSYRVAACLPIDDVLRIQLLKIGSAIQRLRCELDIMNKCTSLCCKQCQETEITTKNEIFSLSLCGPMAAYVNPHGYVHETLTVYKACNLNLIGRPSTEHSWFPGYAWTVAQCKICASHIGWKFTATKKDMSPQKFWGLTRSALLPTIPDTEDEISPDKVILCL
# Molecular target: T1, CRBN, Q96SW2
# Test: log2 fold change of degron read counts, EGFP-low vs EGFP+ sorted cells (limma voom), compound-induced degradation; higher = more compound-induced degradation of the degron-EGFP fusion; degrons are variants of IKZF1/3 zinc finger 2; compound dose not given here
# Conditions: Jurkat, 18 h
# Protocol: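 Pooled library of 8380 IKZF3 ZF2 degron mutants (positions 146-167 varied within the IKZF3 130-189 degron; only the varied core is printed, flanks not printed) fused to EGFP with IRES-mCherry, lentivirally expressed in Jurkat cells. mCherry+ cells were treated with one IMiD compound for 18 h (dose not stated) and FACS-sorted into EGFP-low and EGFP+ populations. Degron sequences were counted by NGS, and log2FC (EGFP-low vs EGFP+) was estimated by limma voom over 3 biological replicates.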
# [1] = compound: compound 19 (5-tert-butyl-thalidomide)
# [2] = compound: compound 22 (5-morpholino-thalidomide)
# [3] = compound: compound 33 (diphenyl IMiD analogue)
# 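Further: pooled lentiviral library of zinc finger degron-EGFP fusions in mCherry-positive Jurkat cells, FACS-sorted after compound exposure, with degron abundance counted by next-generation sequencing.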
Sequence,log2 fold change of degron read counts [1],log2 fold change of degron read counts [2],log2 fold change of degron read counts [3],log2 fold change of degron read counts (compound: thalidomide)
"FHCNICGAQFTQKGNLLRHIKL [46F_47H_49N_50I_52G_53A_54Q_55F_67L_, Q9UKT9]",0.655,1.29,1.05,-0.181
"FYCEICGRCFTQKGNLLRHIKL [46F_47Y_49E_50I_52G_53R_54C_55F_67L_, Q9UKT9]",0.939,0.533,1.13,-0.963
"FKCEQCGAVFTQKGNLLRHIKL [46F_47K_49E_50Q_52G_53A_54V_55F_67L_, Q9UKT9]",-3.73,-2.96,-3.73,-3.19
"FKCNQCGAVFTQKGNLLRHIKL [46F_47K_49N_50Q_52G_53A_54V_55F_67L_, Q9UKT9]",-2.58,-2.71,-3.07,-2.52
"LCCNQCGFACTQKGNLLRHIKL [46L_47C_49N_50Q_52G_53F_54A_55C_67L_, Q9UKT9]",-1.66,-2.13,-1.86,-1.41
"FICNQCGRGFTQKGNLLRHIKL [46F_47I_49N_50Q_52G_53R_54G_55F_67L_, Q9UKT9]",-3.02,-3.8,-3.62,-2.96
"FVCNQCGRLFTQKGNLLRHIKL [46F_47V_49N_50Q_52G_53R_54L_55F_67L_, Q9UKT9]",-1.99,-2.78,-1.99,-1.68
"FRCPVCGAAFTQKGNLLRHIKL [46F_47R_49P_50V_52G_53A_54A_55F_67L_, Q9UKT9]",2.21,2.41,2.44,2.31
"FACPVCGAAFTQKGNLLRHIKL [46F_47A_49P_50V_52G_53A_54A_55F_67L_, Q9UKT9]",3.6,2.87,1.74,1.56
"FVCDVCGAAFTQKGNLLRHIKL [46F_47V_49D_50V_52G_53A_54A_55F_67L_, Q9UKT9]",-0.53,1.92,0.755,1.42
"FLCPVCGAAFTQKGNLLRHIKL [46F_47L_49P_50V_52G_53A_54A_55F_67L_, Q9UKT9]",0.86,0.132,1.81,1.42
"FYCDVCGAAFTQKGNLLRHIKL [46F_47Y_49D_50V_52G_53A_54A_55F_67L_, Q9UKT9]",2.59,2.94,1.59,-1.42
"FWCDVCGAAFTQKGNLLRHIKL [46F_47W_49D_50V_52G_53A_54A_55F_67L_, Q9UKT9]",2.61,3.37,1.17,-0.68
"FVCNQCGARFTQKGNLLRHIKL [46F_47V_49N_50Q_52G_53A_54R_55F_67L_, Q9UKT9]",-2.15,-2.17,-1.37,-0.598
"FRCNQCGHEFTQKGNLLRHIKL [46F_47R_49N_50Q_52G_53H_54E_55F_67L_, Q9UKT9]",-3.26,-3.83,-3.1,-2.88
"FDCPICGHIFTQKGNLLRHIKL [46F_47D_49P_50I_52G_53H_54I_55F_67L_, Q9UKT9]",-2.28,-2.43,-1.8,-1.37
"LACPICGFWCTQKGNLLRHIKL [46L_47A_49P_50I_52G_53F_54W_55C_67L_, Q9UKT9]",2.95,2.34,2.58,2.45
"FICEQCGAIFTQKGNLLRHIKL [46F_47I_49E_50Q_52G_53A_54I_55F_67L_, Q9UKT9]",-2.04,-1.4,-0.144,-0.929

# Source: the supplement of paper PMC12645437, “Orthogonal IMiD-Degron Pairs Induce Selective Protein Degradation in Cells” (ACS Chemical Biology, 2025)
